CHT block: inhibitors of human choline transporter CHT; High affinity choline transporter 1 (Homo sapiens), Q9GZV3; CHT-expressing cells, membrane potential dye, choline response; stronger effect = lower value; B-score at 10 µM; hit rate 0.86% among 310,000; AID 488975, 2010;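 active means B-score over 3 SD under the library average, and starting fluorescence ratio not unusually high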;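 further: choline stimulus applied at its EC90 after an EC20 pre-addition; B-score computed on integrated fluorescence ratio after choline addition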
Target sequence (Q9GZV3 whole entry, looked up): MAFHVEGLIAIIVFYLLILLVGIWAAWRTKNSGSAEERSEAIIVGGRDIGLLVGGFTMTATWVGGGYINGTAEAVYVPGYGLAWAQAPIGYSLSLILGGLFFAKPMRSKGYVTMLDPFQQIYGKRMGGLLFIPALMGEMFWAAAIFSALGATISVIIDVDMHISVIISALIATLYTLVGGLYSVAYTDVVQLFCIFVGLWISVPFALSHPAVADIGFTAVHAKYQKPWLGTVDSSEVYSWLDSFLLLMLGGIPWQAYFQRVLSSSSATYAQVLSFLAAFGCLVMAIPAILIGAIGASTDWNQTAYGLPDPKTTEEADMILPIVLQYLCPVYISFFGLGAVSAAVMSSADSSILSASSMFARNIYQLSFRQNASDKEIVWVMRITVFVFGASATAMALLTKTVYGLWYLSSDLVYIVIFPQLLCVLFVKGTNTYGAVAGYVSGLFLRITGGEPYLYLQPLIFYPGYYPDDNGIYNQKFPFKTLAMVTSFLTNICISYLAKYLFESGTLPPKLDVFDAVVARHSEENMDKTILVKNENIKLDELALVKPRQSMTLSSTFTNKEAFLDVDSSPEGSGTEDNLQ
CHT PAM: CHT positive allosteric modulators, primary screen, cell-based, membrane potential dye, choline EC20. CHT-expressing cells; stronger effect = higher value; LV-AA mutant CHT in HEK293 cells. B-score at 10 µM. hit rate 0.49% among 310,000. AID 488977, 2010;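 active means initial fluorescence not abnormally high and integrated response B-score, plate-corrected, over 3 SD above library mean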
TAG inh: inhibitors of triacylglycerol accumulation, primary screen, cell-based, uHTS, fluorescence, H9c2 | hit rate 0.66% among 230,000 | inhibition, % at 12.5 µM | H9c2 cells, Nile Red lipid (TAG) fluorescence; cells loaded with 200 µM oleic acid;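 active means pattern-corrected inhibition of lipid staining of at least 50% with the nuclear-stain viability signal not falling by more than 50%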;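 further: 0% = DMSO wells and 100% = triacsin C control wells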
MIN6 prolif: inducers of MIN6 beta-cell proliferation, primary screen, ATP luminescence, uHTS. AID 2380, 2010. proliferation, % at 10 µM. MIN6 cells proliferation, ATPlite luminescence, 48 h; cells starved in 0.2% serum; 100% = growth in 10% serum. hit rate 0.29% among 330,000;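 active means compounds whose signal lies at least 3.5 SD above the mean of all wells on their plate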;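 further: 0% = DMSO-treated cells in low-serum medium and 100% = 10% serum control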
Numbers without * were called inactive; i = inactive; x = no result given. Hits are enriched below; roughly 1.7% of the tested compounds scored in any of these assays.

SMILES | CHT block | CHT PAM | TAG inh | MIN6 prolif
Cc1cc(Br)ccc1NC(=O)CNC(=O)Cn1ncc(Cl)c(Cl)c1=O | i | i | 56* | -6
CCOC(=O)c1cnc2ccc(OCC)cc2c1N1CCN(c2ccccc2OC)CC1 | i | i | 25 | -5
O=C(NC1CCCC1)C(c1c[nH]c2ccccc12)N(C(=O)Cn1nnc(-c2ccc(Cl)cc2)n1)c1ccccc1 (centres undefined) | i | i | 77* | -5
COc1ccc(S(=O)(=O)N2CCN(C(=O)CSC(=S)N3CCCC3)CC2)cc1 | x | x | 1 | 0
COc1cccc(/C=N/NC(=O)c2cnccn2)c1O | i | i | 54* | -2
C[C@H]1CN([C@@H](C)CO)C(=O)c2cccc(NC(=O)Nc3ccc(C(F)(F)F)cc3)c2O[C@@H]1CN(C)Cc1ccc(Cl)c(Cl)c1 | x | x | 56* | -6
CCCCC1=CC2=C(c3ccco3)C(=O)C(C)(OC(=O)c3ccc(OC)cc3)C(=O)C2=CN1C1CCCC1 (centres undefined) | -7* | i | x | -8
COc1ccccc1-c1cc(C(F)(F)F)nc(S(=O)(=O)CCCC(=O)N2CCCCC2C)n1 (centres undefined) | i | i | 67* | -3
Cc1cc(-c2nnc(CCC(=O)NC(C)(C)C34CC5CC(CC(C5)C3)C4)o2)no1 | i | i | 11 | -2
O=[N+]([O-])c1ccc(N=Nc2ccc(O)cc2O)cc1 | -9.9* | i | -3 | -6
Nc1cc(=O)[nH]c(SCC(=O)N2CCC(Cc3ccccc3)CC2)n1 | x | x | 2 | 4
O=C(CNC(=O)c1sc2ccccc2c1Cl)Nc1ccccc1F | i | i | -5 | -2
Cc1[nH]n(-c2ccc(Br)cc2)c(=O)c1/C=N/NC(=O)c1ccccc1 | -5.4* | i | x | -4
CC(C)C(NC(=S)Nc1ccccc1)C(=O)O (centres undefined) | i | i | x | 1
NC(COCc1ccccc1)c1csc(Nc2nncc3ccccc23)n1 (centres undefined) | x | x | -6 | x
Cc1c(Cl)c(C(=O)Nc2nc3ccccc3n2CCN2CCCCC2)nn1C | i | 9.7* | x | -3
OC(c1ccc(F)c(F)c1)c1nc(-c2cc(F)cc(F)c2)cs1 (centres undefined) | x | x | -25 | x
Cc1ccc(N(C)S(=O)(=O)c2ccc(-c3cnc(C4CC4)o3)cc2)cc1 | i | 6.4* | x | -5
Nc1ccc(Cl)c(S(=O)(=O)Nc2cccc(Cl)c2)c1 | -8.9* | i | 0 | -2
COCCCN=Cc1c(C)[nH]n(-c2ccc(Br)cc2Br)c1=O | i | i | x | 2
Cc1ccc(Sc2ccc(S(=O)(=O)Nc3ccc(CC(=O)O)cc3)cc2)cc1C | x | x | 9 | -4
Cc1ccc(NS(=O)(=O)c2cc(N)ccc2Cl)c(C)c1 | i | i | -12 | -1
O=C(CN1CSCC1=O)N1CCN(S(=O)(=O)c2ccc(Cl)cc2)CC1 | x | x | -10 | -1
C/C(=C/CCC(C)(O)C1CC[C@@]2(C)[C@@H]3CC=C4[C@@H](CC[C@H](O[C@H]5O[C@@H](CO)[C@H](O)[C@@H](O)[C@@H]5O)C4(C)C)[C@]3(C)C(=O)C[C@]12C)CO[C@@H]1O[C@H](CO)[C@@H](O)[C@H](O)[C@H]1O (some centres undefined) | x | x | 12 | -3
CC1(C)CC(N2CCCC2)=CC(=[N+]2CCCCC2)C1 | i | i | x | -6
SMILES | CHT block | CHT PAM | TAG inh | MIN6 prolif
Cc1ccccc1NC(=O)c1nc(S(C)(=O)=O)ncc1Cl | i | i | 68* | -5
Nc1ccn([C@@H]2O[C@H](CNC(=O)[C@@H](Cc3cn(COCc4ccccc4)cn3)NC=O)[C@@H](O)[C@H]2O)c(=O)n1 | x | x | 4 | x
CCCCn1c(=N)n(CC(=O)c2ccc(Br)s2)c2ccccc21 | i | i | 70* | -6
COc1ccc(Cl)c2sc(N(CCN(C)C)C(=O)C3=COCCO3)nc12 | x | x | 2 | x
COc1ccc(-c2nsc(SCC(=O)NCC3CCCO3)n2)cc1 (centres undefined) | i | i | -16 | -2
CN(Cc1ccc2nsnc2c1)C(=O)C1CCC(=O)N(CCc2ccccc2)C1 (centres undefined) | x | x | 140 | x
Cn1nc(C(F)(F)F)c(-c2ccccc2)c1NC(=O)CCC(=O)O | i | i | 15 | 0
CN(CC(=O)N1CCN(Cc2ccccc2)CC1)C(=O)Cc1cccc2ccccc12 | x | x | -13 | -3
O=C(NCc1ccco1)C(c1cccs1)N(Cc1ccccc1)C(=O)Cn1nnc2ccccc21 (centres undefined) | i | i | 4 | -1
Cn1nnnc1Sc1ncnc2scc(-c3cccc(Br)c3)c12 | x | x | 67* | -6
Cc1ccc(S[C@@H](CCN2CC[C@H](NC(=O)OCc3ccccc3)CCC2=O)c2ccccc2)cc1 | i | i | -14 | -8
Cc1c[nH]c2cccc(OCC(CNC(C)(C)C)OC(=O)c3ccccc3)c12 (centres undefined) | -11* | i | x | 3
C=CCNc1nc(NCCOC)c2sc(-c3ccccc3)cc2n1 | x | x | 5 | x
CCC(=O)N(CCC(c1ccccc1)c1ccco1)Cc1cccs1 (centres undefined) | i | 9.5* | -26 | 2
COCCSc1nc2sc3c(c2c(=O)n1-c1ccccc1)CCN(C)C3 | i | 7.5* | 12 | 0
Cc1ccc(NC(=O)c2nc[nH]c2C(=O)NCCCNC(=O)c2[nH]cnc2C(=O)Nc2ccc(C)cc2)cc1 | x | x | 47 | -6
C=C1CCN(C(C)C(=O)OC)S(=O)(=O)c2ccccc21 (centres undefined) | i | i | 55* | -1
Cc1ccc(C(=O)NC(C)c2ccc(F)cc2)cc1 (centres undefined) | i | i | -26 | 1
S=c1[nH]nc(-c2cc(-c3ccccc3)n[nH]2)n1/N=C/C(Br)=C/c1ccccc1 | i | i | 72* | -4
CCn1c(SCC(N)=O)nc2sc3c(c2c1=O)CCN(C)C3 | i | 7.9* | -11 | -3
Cn1c(SCc2ccc(F)cc2)nnc1-c1ccccn1 | i | i | x | 0
Cc1ccccc1N=C1c2cc([N+](=O)[O-])ccc2-c2ncccc21 | i | 9.7* | x | -2
CC(=O)Nc1sc2c(c1-c1nc3ccccc3s1)CCN(C(C)C)C2 | i | i | 92* | -7
CC(=O)c1ccc(N=Cc2c(O)n(-c3cc(Cl)ccc3N3CCOCC3)c(=O)c3ccccc23)cc1 | i | i | 52* | -2
Cc1ccc(COC(=O)c2cc([N+](=O)[O-])ccc2N2CCOCC2)cc1 | i | 6.4* | 81 | -6
SMILES | CHT block | CHT PAM | TAG inh | MIN6 prolif
CCN1C(=O)[C@H]2[C@@H](c3ccc(C(F)(F)F)cc3)N[C@]3(CCCN(Cc4ccco4)C3=O)[C@H]2C1=O | x | x | 10 | x
C[C@H]1CC[C@H]2C(=O)N3[C@H](c4ccccc4Br)[C@@H](C)CC[C@H]3C(=O)N2[C@@H]1c1ccccc1Br | i | 8.1* | x | -7
CCCCCCCCCCCCCCCC[N+](C)(C)Cc1ccc(F)cc1 | x | x | 109* | x
COc1cc(C#Cc2c(-c3cncn3C)n(C)c3ccc(-c4ccc(OC)nc4)cc23)cc(OC)c1 | x | x | 103* | -7
COc1ccc(N(CC(=O)Nc2cccc(C)c2)S(=O)(=O)c2c(C)n[nH]c2C)cc1 | i | i | 35 | -4
COCCNc1nc(Oc2ccc(NC(C)=O)cc2)c2sc(-c3ccccc3)cc2n1 | x | x | 26 | x
Cc1c(C(=O)OCC(C)C)[nH]c2c1C(=O)CC(c1ccco1)C2 (centres undefined) | i | i | x | -6

Screening results: PubChem, several laboratories
